Bioassay records as filed in PubChem.
Sfp PPTase inh – inhibitors of Bacillus subtilis Sfp phosphopantetheinyl transferase | Q9F4F7 | Biochemical Sfp PPTase activity, qHTS | Potency, µM, for inactives: largest response in the series, negative = inhibition, usual class: inhibitors | actives 3.5% (n = 310,000) | AID 1490;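 note: the enzyme is Sfp with the accession as filed and its product quenches rhodamine fluorescence; potency is the fitted concentration of half-maximal effect; 0% = enzyme reaction without inhibitor and -100% = no enzyme wells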
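With Hepes-Na pH 7.6 buffer containing 10 mM MgCl2, Sfp (15 nM) modified BHQ-2-YbbR (12.5 uM) using rhodamine-CoA (5 uM). Two reads 30 minutes apart at 525/598 nm yielded each well's rate.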
Tau ThT inhib – inhibitors of human tau fibril formation, thioflavin T binding; P10636; recombinant tau K18 P301L, heparin-induced fibrillization, ThT fluorescence; Potency, µM (titrated, usually from 57.4 µM), inactives show at the highest dose activity, negative = inhibition, actives largely listed as inhibitors; actives 2.1% (n = 270,000); AID 1460; note: potency is the fitted concentration of half-maximal effect; nearly all actives have a fitted effect of over 55% in size
Target sequence (P10636 561-689 P618L limits assumed): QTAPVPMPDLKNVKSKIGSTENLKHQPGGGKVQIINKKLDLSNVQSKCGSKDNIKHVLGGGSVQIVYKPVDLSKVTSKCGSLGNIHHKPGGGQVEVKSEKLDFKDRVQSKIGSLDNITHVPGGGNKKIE
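Tau K18 P301L fragment (15 uM unlabeled plus 0.24 uM Alexa 594-labeled) in 100 mM sodium acetate pH 7 with compound, fibrillization induced by 20 uM heparin for 6 hr at 37 C. Thioflavin T (30 uM) added, fluorescence read after 1 hr (ex 450, em 510 nm).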
Tau fluor cs – counter-screen for tau fibril formation inhibitors; Potency, µM (top dose mostly 57.7 µM), without a hit: top-dose activity change, negative = decrease; actives 0.93% (n = 280,000); tau K18 P301L (four-repeat tau fragment) Alexa594 fluorescence, heparin fibrillization; AID 1463; note: potency is the fitted concentration of half-maximal effect; nearly all actives have a fitted effect of over 55% in size
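Human K18 P301L tau (15 uM unlabeled plus 0.24 uM Alexa 594-labeled, final) in 100 mM sodium acetate pH 7 was mixed with compound and 20 uM heparin and incubated 6 hr at 37 C.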
Coupling enz – counter-screen for Giardia aldolase inhibitors: coupling enzyme system; AID 2472; activity change, negative = inhibition, % at 58.2 µM, hits read low; actives 0.67% (n = 290,000); coupling enzyme system counterscreen, AmpLite Red fluorescence; in the data active = activity change below about -30%
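Activity here indicates interference with the coupling reaction, not aldolase inhibition. Compounds at 57.5 uM final met coupling enzymes for 10 min at RT; substrate and AmpLite Red detection followed, with a 525/598 nm fluorescence read after 20 min.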
KDM4E inh – blocks human JMJD2E demethylase activity. JMJD2E catalytic domain, FDH-coupled NADH fluorescence (FDH is formaldehyde dehydrogenase). Potency, µM (highest dose often 57.1 µM), without a hit: at the highest dose activity change, negative = inhibition, usual class: inhibitors. actives 1.6% (n = 230,000); active = well fitted inhibition curve with a large enough effect, not every such curve was filed as active; inconclusive = small, poorly fitted or top-dose-only effect, or another doubt; inactive = no such curve, though single readings can be large or run the other way;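 note: potency is the fitted concentration of half-maximal effect; 0% = wells with enzyme and -100% = buffer wells without enzyme; nearly all actives have a fitted effect of over 50% in size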
Target sequence (B2RXH2 1-337 limits assumed): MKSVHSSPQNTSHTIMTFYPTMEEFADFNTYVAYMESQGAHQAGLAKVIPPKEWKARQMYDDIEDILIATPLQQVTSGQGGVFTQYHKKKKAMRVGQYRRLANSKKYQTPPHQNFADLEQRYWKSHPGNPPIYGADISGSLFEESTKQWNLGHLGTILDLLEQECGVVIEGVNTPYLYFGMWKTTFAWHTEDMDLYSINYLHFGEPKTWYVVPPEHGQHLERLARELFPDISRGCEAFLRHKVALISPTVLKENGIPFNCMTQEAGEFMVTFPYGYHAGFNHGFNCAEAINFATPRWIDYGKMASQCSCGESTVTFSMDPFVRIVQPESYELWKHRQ
Tau FP inhib – blocks human tau fibril formation measured by polarization. Potency, µM (doses to about 57.7 µM), without a hit: top-dose activity, negative = inhibition, hits mostly inhibitors. K18 P301L tau heparin fibrillization, Alexa594 FP, 6 h. actives 0.39% (n = 280,000). AID 1468; note: potency is the fitted concentration of half-maximal effect; nearly all actives have a fitted effect of over 55% in size
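Recombinant K18 P301L […], labeled with Alexa 594 at 0.24 uM over 15 uM unlabeled; heparin inducer 20 uM final; 37 C, 6 hr; FP endpoint.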
* hit, by the source's call; ? = inconclusive; . = not tested or not shown; [ ] = dose if it differs, or a comment. Most compounds without a hit are left out; they make up all but 5.3% or so of the library. Unless noted, calls come from the whole dose curve; as a rule, active = well fitted curve in the direction sought with a large enough effect; inconclusive = small, poorly fitted or top-dose-only effect, or another doubt; inactive = no such curve, though single readings can be large; an effect the other way counts as inactive or inconclusive. Unless noted, % is set by controls: 0 for no effect and ±100 for the full control effect.

SMILES | Sfp PPTase inh | Tau ThT inhib | Tau fluor cs | Coupling enz | KDM4E inh | Tau FP inhib
N#CC(C#N)=C1C=CC=CN1/C(=C\c1ccco1)C(=O)c1ccc(Cl)cc1 | 14µM* | 22µM* | ? | 0 | -12% | 28µM*
O=C(Cn1cnc2onc(-c3ccc(F)cc3)c2c1=O)Nc1cccc(C(F)(F)F)c1 | . | 15% | ? | . | . | ?
O=C(N/N=C/c1ccc(-c2cccc([N+](=O)[O-])c2)o1)c1cccs1 | 7% | ? | -13% | 3 | 5% | 0%
CCCCC(=O)NC(c1ccccc1Cl)c1ccc2cccnc2c1O (stereo unspecified) | 7% | . | . | 5 | . | .
Cc1cccc(-n2c3nc(=O)n(C)c(=O)c-3cc3c(C)nn(-c4ccccc4)c32)c1C | . | -9% | -8% | . | . | -3%
Clc1ccc2[nH]c3c(c2c1)CCc1cn[nH]c1-3 | 13% | ? | 8.9µM*[quencher] | -1 | ? | -13%
COCCNC(=O)CSc1nc2sc(C)c(C)c2c(=O)n1-c1ccccc1 | 21% | -9% | -14% | 5 | 8% | -2%
CCCCN(C)CCCNC(=O)c1cc(Nc2ccc(OC)c(OC)c2)nc2ccccc12 | 3% | . | . | -1 | . | .
NC(=O)C[C@@H](N)C(=O)O | 3% | 1% | -3% | . | . | 6%
C=C1CCN(C(C)C(=O)OCc2ccc(C)cc2)S(=O)(=O)c2ccccc21 (stereo unspecified) | 1% | . | . | -2 | . | .
COc1ccccc1N1CCN(S(=O)(=O)c2ccc3nc(-c4ccccc4)[nH]c3c2)CC1 | 29% | 8% | ? | 1 | -17% | 22µM*
Cc1cc(C(=O)NCCN2C(=O)S/C(=C\c3cccs3)C2=O)ccc1[N+](=O)[O-] | 35µM* | ? | -26% | 1 | -2% | -13%
O=C(Oc1cccc(C(=S)N2CCOCC2)c1)c1cccc([N+](=O)[O-])c1 | -22% | ? | ? | -22 | -1% | 2%
COc1cccc2c1C(=O)c1c(O)c3c(c(O)c1C2=O)C[C@@](O)(C(=O)CO)C[C@@H]3O[C@H]1C[C@H](N)[C@H](O)[C@H](C)O1 | ? | 3.2µM* | -6% | -40* | ? | 25µM*
Cc1noc(C(=O)Nc2c(C)n(C)n(-c3ccccc3)c2=O)c1Cl | 23% | -6% | -3% | -1 | 0% | 0%
O=C(OCn1ncc(Br)c(Br)c1=O)c1ccc(F)cc1 | 50µM* | ? | -6% | -1 | 2% | ?
O=c1c2nc(Br)n([C@@H]3O[C@@H]4CO[P@@](O)(=S)O[C@H]4[C@H]3O)c2nc2[nH]c(-c3ccccc3)cn12 | -1% | . | . | -6 | . | .
COC(=O)CCCC1=CC2=CC(=O)C(C)(OC(=O)c3cnc4ccccc4n3)C(=O)C2=CO1 (stereo unspecified) | 11% | -3% | -5% | 0 | -7% | 2%
CC(C)(C)c1ccc(S(=O)(=O)/C=C/C#N)cc1 | . | ? | 0% | . | 0% | -9%
CCCCNC(=O)c1cccc(NC(=O)c2nsc3ccccc23)c1 | . | -2% | -4% | . | . | -6%
CCOc1c(Cl)cc(CNc2ccc(N3CCCC3)cc2)cc1OC | 79µM* | 3.2µM* | ? | -30 | 8.9µM* | 7.9µM*
CN(C(=O)c1cnc(N2CCN(c3ncccn3)CC2)c2ccccc12)c1ccc(Cl)cc1 | 56µM* | -13% | -6% | -19 | 0% | 6%
C=CCOCC/C=C1/c2ccccc2C(OC)C1C (stereo unspecified) | 38% | -7%[11.5 µM] | -11%[11.6 µM] | 0 | . | 1%[11.6 µM]
O=C(N/N=C/C=C\c1ccco1)c1ccccn1 | 20µM* | ? | -19% | -26 | ? | ?
CC(=O)/C(=C/N(C)C)C(=O)Nc1ccc(Cl)cc1Cl | -7% | -3% | -3% | 3 | -4% | 8%
C=CCSC1=C(C#N)C(c2ccc(C(C)C)cc2)CC(=O)N1 (stereo unspecified) | 45µM* | -13% | -13% | -1 | 1% | 7%
Cc1nc(N=Nc2ccc(O)cc2)n[nH]1 | ? | -14% | -2% | 3 | -5% | -7%
C#CCNC(=O)C1=C[C@H](c2cn(C(C)=O)c3ccccc23)C[C@H](OCc2ccc(CO)cc2)O1 | -4% | ? | -18% | -3 | ? | -4%
CCOC(=O)c1cc(C)nc(SC)c1C#N | 79µM* | 0% | -8% | 4 | ? | -8%
Cc1nn(-c2ccccn2)c2c1C(c1ccccc1Cl)C1=C(N2)c2ccccc2C1=O (stereo unspecified) | -6% | ? | -19% | 1 | -28% | -5%
